# Mito fusion act: blocks mitochondrial division or promotes mitochondrial fusion; AID 485298; Potency, µM (titrated, usually from 46.1 µM), for inactives: at the highest dose growth rescue (activation), usual class: activators; 320,000 tested, 0.23% active; S. cerevisiae fusion-defective mutant growth rescue, CellTiterGlo 48 h; also: % of control where 0% means no effect; nearly all actives have a fitted effect of over 45% in size
#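 S. cerevisiae fusion-defective temperature-sensitive mutants (e.g. fzo1-1, mgm1-5) grown 48 h at 37C in YPEG (ethanol/glycerol non-fermentable) medium with 23 nl compound per well; growth rescue read as CellTiterGlo luminescence.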
# gsp ag: agonists of gsp mutant (McCune-Albright syndrome). AID 624287. gsp mutant cells, cAMP HTRF, 30 min. 340,000 tested, 0.13% active. Potency, µM (titrated, usually from 76.9 µM), for the others: at the highest dose activation (cAMP increase), usual class: activators; active = well fitted activation curve with a large enough effect; inconclusive = small, poorly fitted or top-dose-only effect, or another doubt; inactive = no such curve, though single readings can be large or run the other way; cell line not stated here;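 also: phosphodiesterase inhibitor Ro 20-1724 added with compounds to block cAMP breakdown; nearly all actives have a fitted effect of over 60% in size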
#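 Cells in DMEM/10% FBS with G418 were pretreated with compounds in DMSO plus […] (300 uM stock) for 30 min at 37C. cAMP was measured by HTRF (cAMP-d2 plus anti-cAMP antibody-K) after 30 min at room temperature.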
# gsp antag: gsp mutant antagonism | gsp-mutant cells, cAMP HTRF, 30 min | Potency, µM (titrated, usually from 76.9 µM), for inactives: at the highest dose activity change, negative = inhibition, usual class: inhibitors | 340,000 tested, 0.4% active | AID 624288; calls by dose curve; cell line not stated here;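 also: intracellular cAMP measured with PDE inhibitor Ro 20-1724 present during compound exposure; % is scaled to controls: 0 for no effect and ±100 for the full control effect; nearly all actives have a fitted effect of over 65% in size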
#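 Cells in G418 medium, seeded 16-24 h, 37C; buffer exchange to DPBS + 1 mM CaCl2, 0.5 mM MgCl2, 0.05% BSA; cpds in DMSO + […] (300 uM stock), 30 min 37C; HTRF cAMP detection.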
# FUS suppressor: FUS proteinopathy suppression in yeast. 390,000 tested, 0.24% active. S. cerevisiae FUS-expressing, growth rescue, OD600, 24 h. Potency, µM (top dose mostly 76.6 µM), most hits filed as activators;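 also: plate controls were DMSO vehicle for no effect and reference control for full effect; nearly all actives have a fitted effect of over 55% in size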
#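 Read-out: OD at 600 nm after 24hr at 30C, reporting rescue of FUS-induced yeast toxicity. Cells at OD 0.005 in galactose (2%) minimal medium; compounds tested in a dilution series; CP55940 titration from 92uM final as control.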
# 12-LOX inh: blocks human arachidonate 12S-lipoxygenase; P18054; purified 12hLO, xylenol orange hydroperoxide absorbance; AID 1671190; 580,000 tested, 1.1% active; Potency, µM (series often up to 108 µM), for inactives: at the highest dose activity change, negative = inhibition, hits mostly inhibitors; also: % is scaled to controls: 0 for no effect and ±100 for the full control effect
# Target sequence (P18054 whole entry, looked up): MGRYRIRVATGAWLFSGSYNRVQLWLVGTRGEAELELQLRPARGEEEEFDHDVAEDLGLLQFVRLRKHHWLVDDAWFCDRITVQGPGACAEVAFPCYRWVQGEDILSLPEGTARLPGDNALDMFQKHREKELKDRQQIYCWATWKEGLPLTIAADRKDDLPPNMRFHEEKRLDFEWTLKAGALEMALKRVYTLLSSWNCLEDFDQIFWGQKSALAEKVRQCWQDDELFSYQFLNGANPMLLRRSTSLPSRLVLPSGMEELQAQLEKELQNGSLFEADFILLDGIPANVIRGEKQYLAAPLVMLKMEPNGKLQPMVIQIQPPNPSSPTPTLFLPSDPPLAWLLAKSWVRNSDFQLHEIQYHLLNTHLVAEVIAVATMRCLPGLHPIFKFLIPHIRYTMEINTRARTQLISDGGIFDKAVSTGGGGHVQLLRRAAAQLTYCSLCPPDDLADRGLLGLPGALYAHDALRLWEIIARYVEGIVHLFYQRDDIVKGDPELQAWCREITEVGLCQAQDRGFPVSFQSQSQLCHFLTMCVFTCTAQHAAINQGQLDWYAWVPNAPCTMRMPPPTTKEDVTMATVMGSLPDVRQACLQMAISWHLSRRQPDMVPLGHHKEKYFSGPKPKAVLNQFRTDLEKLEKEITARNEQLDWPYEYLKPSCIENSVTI
#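 Purified human 12hLO (150 nM final) in 25 mM Hepes, 0.01% Triton X-100, pH 7.0 was preincubated 15 min at room temperature with compound. Then 40 uM arachidonic acid was added, 30 min. Hydroperoxide was read by Fe-XO absorbance ratio 573/405 nm.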
# Starred values were filed as active, the others as inactive; i = inactive; ? = inconclusive; · = no result shown; ! = repeats disagree; [ ] = remark or other dose. Shown are actives, neighbours in structure and some others; about 1.6% of the full set was active somewhere. Unless noted, calls follow the shape of the dose curve; as a rule, active = well fitted curve in the direction sought with a large enough effect; inconclusive = small, poorly fitted or top-dose-only effect, or another doubt; inactive = no such curve, though single readings can be large; an effect the other way counts as inactive or inconclusive. Potency is read from the fitted curve at half-maximal effect.
SMILES,Mito fusion act,gsp ag,gsp antag,FUS suppressor,12-LOX inh
O=C(OCC1C(COC(=O)c2ccco2)C1(Cl)Cl)c1ccco1 (stereo not given),·,·,·,·,-19%
Cc1ccccc1C1C(C#N)=C2N=C(N)c3c(sc4c3CCCCC4)N2C2=C1C(=O)CC(C)(C)C2 (stereo not given),-3%,?,-19%,28µM*,42%
Cc1ccc(C2CC(=O)N(CCCCCC(=O)O)C(=O)C2)cc1,·,·,·,·,-40%
Cn1c(=O)c2c(nc(NCCCc3ccccc3)n2Cc2ccccc2F)n(C)c1=O,·,·,·,·,-6%
CC(C)(C)OC(=O)N1CCC(N[C@@H](Cc2c[nH]c3ccccc23)C(=O)NCC(c2ccccc2)c2ccccc2)(C(=O)NC2CCCCC2)CC1,·,·,·,10µM*,·
COc1ccc(-n2c(=S)[nH]c3sc(-c4ccccc4)cc3c2=O)c(OC)c1,10%,62%[15.4 µM],-10%,i,?
COc1ccc(N2CCN(CC(O)COc3c(OC)cccc3OC)CC2)cc1 (stereo not given),-3%,7%,2%,i,40µM*!
Cc1ccc(-n2c(C)cc(C(=O)CSc3nncs3)c2C)cc1,?,-10%,25µM*,i,-16%
COc1ncccc1-c1cc(-c2ccc(=O)[nH]c2)c2cncn2c1,·,·,·,·,-11%[176 µM]
Cc1ccc2c(CSc3nnc(NCC(C)C)s3)cc(=O)oc2c1,·,·,·,·,18µM*
Cc1cccc(NC(=O)/C(C#N)=C\c2cc(C)n(-c3ccc(C(=O)O)cc3)c2C)c1,4%,5%,25µM*,i,-17%
CC(=O)C1=C(C)N(Cc2ccccc2)C(=O)N[C@H]1c1cccc(F)c1,·,·,11%,i,-14%
Cc1ccc(NCCC(=O)c2cc3ccccc3o2)cc1Br,·,·,·,·,35µM*
Cc1ccccc1CNC(=O)c1cnc2ccccc2n1,·,·,·,·,4.5µM*
Cc1ccc2cccc(NC(=O)COc3cccc(C)c3C)c2n1,·,·,·,·,5%
CS(=O)(=O)Nc1ccc(-c2csc(N3CCCC3)n2)cc1,·,·,·,·,-22%
COc1cccc(-n2c(-c3ccccc3F)nc3c(cnn3-c3ccc(C)cc3)c2=O)c1,·,·,·,16µM*,0%
COc1ccc2c3c([nH]c2c1)[C@@H](CO)N(Cc1ccccc1)CC31CN(C(=O)Cc2ccccc2)C1,·,·,·,·,5µM*
Cc1ccc(CN(c2ccc(C(=O)NC3CC3)cc2)S(C)(=O)=O)cc1,·,·,·,·,3%
CCOC(=O)c1c(S(=O)(=O)N2CCCC2)nn(CC)c1C,·,·,·,·,13µM*
CCC/C=N/Nc1nc2ccccc2s1,-6%,3%[15.4 µM],?,i,40µM*
N#C/C(=C/c1cccc(O)c1)C(=O)NCc1ccc(Cl)cc1,3%,4%[15.4 µM],21%,i,-17%
C[C@@H]1CN([C@@H](C)CO)S(=O)(=O)c2ccc(C#CC3CCCCC3)cc2O[C@@H]1CN(C)Cc1cccnc1,·,12%,·,i,14µM*
C[C@H]1CN([C@@H](C)CO)C(=O)c2cc(C#CCC3CCCC3)cnc2O[C@@H]1CN(C)C(=O)CC1CC1,·,12%,·,i,45µM*
CS(=O)(=O)Oc1ccc2c(c1)O/C(=C\c1ccccc1)C2=O,·,·,·,·,-6%
SMILES,Mito fusion act,gsp ag,gsp antag,FUS suppressor,12-LOX inh
O=C(Cc1ccc(Cl)cc1)Nc1ncc([N+](=O)[O-])s1,-21%,-20%[15.4 µM],-19%,i,?
C(=C\c1ccccc1)/C=N/Nc1nc2ccccc2s1,-8%,-22%,-6%,i,11%
COc1ccc(C(C(=O)NCc2ccccc2)n2c(=O)c(-c3ccco3)nc3ccccc32)cc1 (stereo not given),·,·,·,?,40µM*
Cc1sc2ncn(CC(=O)N3CCN(c4cccc(Cl)c4)CC3)c(=O)c2c1S(=O)(=O)N1CCC(C)CC1,·,·,·,25µM*,-20%
O=C1Nc2cc(C(=O)NCCCN3CCCC3)ccc2S/C1=C/c1ccccc1F,-6%,-27%,10%,?,7%
Cc1cc(N2C(=O)CC(N3CCN(c4ccc(C(=O)c5cccs5)cc4)CC3)C2=O)no1 (stereo not given),0%,1%,0%,i,32µM*
CCc1ccc(C(=O)NC(C)C2CC3CCC2C3)s1 (stereo not given),·,·,·,·,25%
CCO[C@@H]1OC(C(=O)N2CCN(Cc3ccc4c(c3)OCO4)CC2)=C[C@H](C2CCCCC2)[C@H]1CCCO,-1%,·,?,i,-26%
COc1ccc(OCCNC(=O)c2cc3ccccc3[nH]2)cc1,·,·,·,·,3%
Cc1ccc(OC2(C(=O)N3CCCC3c3nccs3)CCNCC2)cc1 (stereo not given),·,·,·,·,18µM*
C/C(=N\Nc1c(F)c(F)c(Br)c(F)c1F)c1ccncc1,-6%,-4%[15.4 µM],-26%,i,77%
Cc1cc(C(=O)OC(C)C(=O)NC2CCCCC2C)c2ccccc2n1 (stereo not given),·,-142%,·,i,1%
CCn1c(SCC(=O)N2CCN(c3ccccc3)CC2)nc2c(c1=O)SC(C)C2 (stereo not given),4%,24%,1%,i,-18%
O=C(CSc1ncccc1-c1nc2ccccc2[nH]1)NCc1ccco1,1%,18%,4%,?,14µM*
CC(NC(=O)CNC(=O)OC(C)(C)C)c1ccccc1 (stereo not given),·,·,·,·,3%
CCc1cccc(C)c1NC(=O)CN1CCN(S(=O)(=O)c2ccc(C(C)(C)C)cc2)CC1,21%,2%[15.4 µM],-24%,35µM*,-2%
CN(C)c1ccc(NC(=O)c2cccc(N(C)C)c2)cc1,·,·,·,·,-40%
N#CC1=C(S)N(c2ccccc2)C(c2ccco2)NC1=O (stereo not given),11%,-14%[15.4 µM],1%,i,?
COc1ccccc1/C=C/C=N/n1c(-c2cc(-c3ccccc3)n[nH]2)n[nH]c1=S,5%,-5%[15.4 µM],-18%,i,10µM*
CCOC(=O)C1CCCN(CC(=O)N2CCCc3c2c(=O)oc2ccc(OCc4ccccc4)cc32)C1 (stereo not given),·,·,·,i,22µM*
Oc1cccc(/C=N/N(Cc2ccccc2)c2ccccc2)c1,-12%,-3%[15.4 µM],-73%,i,50µM*
Cc1ccc(C(=O)N2CCC3(CC2)N(C)C(=O)CS3(=O)=O)c(C)c1,·,·,·,·,40%
CCO[C@H]1OC(C(=O)N2CCN(Cc3ccc4c(c3)OCO4)CC2)=C[C@@H](C(C)(C)C)[C@@H]1CCCO,2%,·,7.9µM*,i,-3%
CC1=C(C(=O)N(C(C)C)C(C)C)CC(CC(=O)NCc2cccc3ccccc23)C(=O)N1Cc1ccc(F)cc1 (stereo not given),·,·,·,18µM*,-12%
Cc1ccc(C)c(N2CCN(CCCNC(=O)CCC(=O)N3CCOc4ccc(Cl)cc43)CC2)c1,-19%,·,·,·,-20%
C=CCOC(=O)C(C#N)c1nc2ccccc2nc1N1CCCCC1 (stereo not given),·,·,·,·,-6%

# High-throughput results from PubChem.
